According to PubChem BioAssay AID488890 (Southern Research Specialized Biocontainment Screening …, 2010):
Screen size: about 320,000 compounds; about 1,300 (0.41%) were called active. Another 3% or so got no clear call; they are omitted. How the calls were made is not given here. The list is a sample of the results. Results with a measured potency or affinity are listed apart.

assay: growth inhibition of non-replicating M. tuberculosis (AID 488890); details: Mycobacterium tuberculosis non-replicating, at 25 µM, stronger effect = higher value;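 further: plate controls were DMSO cells for no effect and high antibiotic wells for full effect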

Structure (SMILES) | inhibition
CC(=O)N1N=C(c2ccc(Cl)cc2)CC1c1ccc([N+](=O)[O-])cc1 (stereo unspecified) | -10.2%
O=C(c1ccc([N+](=O)[O-])cc1)N1CCSC1c1ccc(Cl)cc1 (stereo unspecified) | 6.9%
COc1ccccc1CNC(=O)CCCn1nc(C)c2c(C)n(-c3ccccc3)nc2c1=O | 5.28%
O=C(CNC(=O)N1CC(=O)Nc2ccccc21)Nc1cc(Cl)ccc1Cl | 5.7%
CN1C(=O)N(C)C(c2ccccc2Cl)C2=C1CC(C)(C)CC2=O (stereo unspecified) | 1.21%
O=C(O)c1ccc(N=N/C(=N\Nc2ccc(C(=O)O)cc2)c2ccccc2)cc1 | 29.9%
Brc1ccc(N/N=C(/N=Nc2nn[nH]n2)c2ccccc2)cc1 | 76.2%
CCOC(=O)c1nc(C)nc(Sc2n[nH]c(-c3cc(C(F)(F)F)cc(C(F)(F)F)c3)n2)c1C | 46.5%
O=C(O)c1ccccc1C(=O)Nc1ccc(S(=O)(=O)NC2CCCCC2)cc1 | -4.02%
CCC(C)C(NC(=O)c1ccccc1NC(=O)c1ccc(OC)cc1)C(=O)NCCCn1ccnc1 (stereo unspecified) | 7.04%
CC1(N(O)/C=C2\C=CC=CC2=O)CCCCC1=O (stereo unspecified) | 3.64%
O=C(CN1CCN(S(=O)(=O)c2ccccc2F)CC1)Nc1ccccc1C(=O)c1ccccc1 | 27.9%
Cc1onc(-c2ccccc2Cl)c1C(=O)O/N=C(\N)c1ccccc1 | 10.2%
Cc1onc(-c2c(Cl)cccc2Cl)c1C(=O)O/N=C(\C#N)c1c(Cl)cccc1Cl | 4.59%
C/C(=N\OC(=O)c1c(-c2c(F)cccc2Cl)noc1C)c1nccs1 | 4.04%
Cc1onc(-c2cccc(Cl)c2Cl)c1C(=O)O/N=C(\N)c1ccc([N+](=O)[O-])o1 | 60%
O=C(O)c1cccc2c1C(=O)c1ccc(-c3ccc(OC(F)(F)F)cc3)cc1S2(=O)=O | -2.64%
O=[N+]([O-])c1cc(/C=N/OCc2c(Cl)cccc2Cl)ccc1N1CCOCC1 | 22.5%
CCOC(=O)N1CCN(c2ccc(Cl)c(Cl)c2)CC1 | 75.6%

Structure (SMILES) | inhibition
COC(=O)N1CCN(c2ccc(Cl)c(Cl)c2)CC1 | 39%
Cc1cc(Cl)c(S(=O)(=O)N2CCN(c3cccc(C)c3C)CC2)cc1OCC(N)=O | 6.33%
COC(=O)c1[nH]c2ccc(C)cc2c1NC(=O)C1=COCCO1 | 2.53%
COc1cc(C(=O)N/N=C(\c2ccccc2)c2ccccn2)cc(OC)c1OC | 43.4%
O=C(c1cccc([N+](=O)[O-])c1)c1ccccn1 | 2.21%
COc1cccc(C(=O)NCCNC(=O)c2ccccn2)c1 | -10.9%
COc1ccc(C(=O)NNC(=O)c2ccccn2)cc1 | 12.8%
COc1ccc(C(=O)NCCNC(=O)c2ccccn2)cc1 | -3.54%
O=C(N/N=C(\c1ccccc1)c1cccnc1)c1cc(O)ccc1O | 30.3%
C/C(=N/NC(=O)CNC(=O)c1ccccn1)c1cccc([N+](=O)[O-])c1 | -4.01%
O=C(N/N=C(\c1ccccc1)c1cccnc1)c1ccc(O)cc1 | -6.44%
C(=N\N1CCN(Cc2ccccc2)CC1)/c1ccc(-c2ccccc2)cc1 | 43%
Cc1ccc(CNC(=O)Cn2nnc(C(=O)Nc3cccc(C)c3C)c2N)cc1 | -3.98%
CC(C)c1ccccc1NC(=O)c1ccccc1NC(=O)C1CCCCC1 | -1.84%
COc1ccc(C)cc1-n1nnnc1SCC(=O)Nc1cccnc1Cl | 17.6%
O=C(NCC(=O)N1CCN(c2ccccn2)CC1)c1ccc(Br)o1 | -3.21%
Cc1ccc(COC(=O)NCc2cccnc2)cc1 | 4.06%
Cc1cc(C)c(C)c(S(=O)(=O)Nc2ccc(C(=O)N3CCCC3)cc2)c1C | 5.64%
O=[N+]([O-])c1ccc2nonc2c1Nc1cccc(F)c1 | 32.1%

Structure (SMILES) | inhibition
O=C(CCCN1CCC(c2ccccc2)C1)c1ccc2c(c1)OCCO2 (stereo unspecified) | 12.3%
COc1cc(C(=O)N2CCN(C(=O)c3ccccc3)CC2)cc(OC)c1OC | -17.1%
COc1ccc(-n2nc3c(c2NC(=O)c2ccco2)CS(=O)(=O)C3)cc1 | 3.65%
CC(/C=N/N1CCN(c2ccc(C)cc2)CC1)=C\c1ccccc1 | 10.7%
COc1ccccc1N1CCN(C(=O)c2sc3nc(-c4ccc(F)cc4)cn3c2C)CC1 | 40.2%
CC(=O)N1CCN(C(=O)c2ccc(-c3ccccc3Cl)o2)CC1 | 5.06%
NC(=O)C1CCN(C(=O)c2ccc(-c3ccccc3Cl)o2)CC1 | -8.98%
CC(C)OP(=O)(OC(C)C)C(Nc1ccccn1)c1ccc(F)cc1 (stereo unspecified) | -0.14%
O=C(Cn1cnc2c(nnn2Cc2ccc(Cl)cc2)c1=O)OCc1ccccc1 | -1.54%
O=C(Nc1nccs1)C(Cl)(Cl)Cl | 5.95%
Cc1cc(C)c2ccc(C(=O)O)nc2c1O | 15.6%
Cc1cc(C)c2ccc(N)nc2c1O | 41.3%
CC(=N/O)/C(C)=N\NC(=O)c1ccccn1 | 33%
O=C(NNC(=O)c1ccc([N+](=O)[O-])o1)c1ccccc1 | 70%
Cc1cccnc1NC(=O)c1ccc([N+](=O)[O-])o1 | 70.2%
O=C(Nc1ncccn1)c1ccc([N+](=O)[O-])cc1 | 34%
O=C(Nc1ccccn1)c1ccco1 | 2.01%
O=C1CN(C(=O)CSc2nnnn2-c2ccc(Cl)cc2)c2ccccc2N1 | 20.5%
